Source: PubChem
A selection: hits, their analogues and other compounds. The true share with any hit is near 2.3%.
LGR2 inh – inhibitors of bursicon-induced Drosophila LGR2 receptor cAMP signaling | AID 720647 | inhibition, % at 9.99 µM | HEK293 LGR2, CRE-luciferase, bursicon-stimulated, 4 h | hit rate 0.35% among 380,000;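 active means drop in luminescence signal, shown as inhibition above about 50% in the replicate tests, limit read from the data, passing the limit was not always enough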;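 further: agonist challenge used bursicon conditioned medium at about half maximal strength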
SENP7 inh – blocks the human protease SENP7. Q9BQF6. recombinant SENP7, Z-RLRGG-aminoluciferin luminescence, 40 min. inhibition, % at 5 µM. hit rate 1.5% among 330,000;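 active means inhibition above about 50% at the single test dose, limit read from the data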;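 further: plate controls were DMSO with enzyme for no effect and no enzyme buffer wells for full effect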
SENP6 inh – inhibitors of human SENP6 protease | AID 2599 | inhibition, % at 10 µM | Q9GZR1 | hit rate 1.8% among 330,000 | Recombinant SENP6 catalytic domain, aminoluciferin luminescence;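 active means inhibition above about 50% at the single tested dose, limit read from the data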;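 further: plate controls were DMSO wells with enzyme for no effect and DMSO wells lacking enzyme for full effect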
SENP8 block-1 – blocks the human protease SENP8. purified SENP8, Z-RLRGG-aminoluciferin cleavage, luminescence. inhibition, % at 10 µM. hit rate 1.2% among 330,000; in the data active means inhibition above about 50%
Target sequence (Q96LD8 whole entry, looked up): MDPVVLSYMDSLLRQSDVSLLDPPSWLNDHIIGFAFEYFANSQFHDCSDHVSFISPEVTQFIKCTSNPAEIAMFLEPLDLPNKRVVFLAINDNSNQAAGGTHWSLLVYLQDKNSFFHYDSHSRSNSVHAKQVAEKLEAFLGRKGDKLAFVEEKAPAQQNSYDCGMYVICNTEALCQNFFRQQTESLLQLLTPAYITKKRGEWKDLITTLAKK
HSP90 refold inh – blocks HSP90-mediated luciferase refolding in reticulocyte lysate; hit rate 0.91% among 290,000; inhibition, % at 5.6 µM; Rabbit reticulocyte lysate, luciferase refolding luminescence, 3 h;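 active means inhibition above the screen-wide mean plus 3 SD, computed separately per campaign, cut at about 16% in these data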;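 further: 0% = DMSO wells and 100% = 60 µM geldanamycin wells; inhibitors lower the luminescence because luciferase stays unfolded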
SENP8 block-2 – SENP8 (human) protease inhibition. Q96LD8. recombinant SENP8, Nedd8 substrate fluorescence. inhibition, % at 20 µM. hit rate 0.64% among 360,000. AID 602440; in the data active means inhibition mostly above about 40%, no sharp cut-off; inactive means mostly below about 27%
SENP8 confirm – confirmation of human SENP8 protease inhibitors | shares compounds with SENP7 inh | Recombinant SENP8, Z-RLRGG-aminoluciferin luminescence, 60 min | inhibition, % at 12.5 µM | hit rate 40% among 6,200 | AID 488912;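 active means mean inhibition across replicates above about 50%, limit read from the data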
SENP6 conf – human SENP6 inhibition, confirmed. shares compounds with SENP7 inh. recombinant SENP6, Z-RLRGG-aminoluciferin luminescence. inhibition, % at 12.5 µM. hit rate 58% among 6,200. AID 488915
SENP7 conf – confirmation of human SENP7 protease inhibitors; hit rate 69% among 6,200; shares compounds with SENP7 inh; recombinant SENP7, Z-RLRGG-aminoluciferin luminescence, 40 min; inhibition, % at 12.5 µM
Casp3 select – caspase-3 inhibition (SENP selectivity assay); hit rate 60% among 6,200; inhibition, % at 12.5 µM; shares compounds with SENP7 inh; purified caspase-3, Z-DEVD-aminoluciferin luminescence, 60 min;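 active means mean inhibition above about 50%, limit read from the data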;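 further: plate controls were enzyme with DMSO for no effect and wells without caspase-3 for full effect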
Target sequence (P42574 28-227 limits assumed): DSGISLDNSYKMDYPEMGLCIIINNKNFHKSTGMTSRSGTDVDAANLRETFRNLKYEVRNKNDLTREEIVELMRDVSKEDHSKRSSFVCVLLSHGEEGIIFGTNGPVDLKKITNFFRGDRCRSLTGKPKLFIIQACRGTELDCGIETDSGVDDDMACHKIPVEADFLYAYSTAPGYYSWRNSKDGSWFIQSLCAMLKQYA
Luc interf – counter-screen for SENP inhibitors: luminescence interference; shares compounds with SENP7 inh; Pre-incubated SENP8/Z-RLRGG-aminoluciferin, luciferase luminescence interference; inhibition, % at 12.5 µM; hit rate 39% among 6,200; AID 488919;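 active means mean inhibition above about 50% when retested at one dose, limit read from the data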;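 further: plate controls were DMSO wells with completed reaction for no effect and substrate without enzyme for full effect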
* marks the source's active call; other numbers are inactive results.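 How the source made its calls, unless noted: active means mean inhibition above about 50% in the one-dose retest (limit read from the data); inactive means the rest.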

What do the screens show for `CCCCOc1ccc(/C=C2/Sc3ccccc3C2=O)cc1`?
LGR2 inh: -48; SENP7 inh: 71*; SENP6 inh: 44; SENP8 block-1: 76*; HSP90 refold inh: 4; SENP8 block-2: -245; SENP8 confirm: 3; SENP6 conf: 18; SENP7 conf: 15; Casp3 select: 12; Luc interf: 8

Results for CC1Cc2ccccc2N1C(=O)/C=C/c1cccc(F)c1 (stereo not drawn) ?
LGR2 inh: -60; SENP7 inh: 55*; SENP6 inh: 28; SENP8 block-1: 51*; HSP90 refold inh: 6; SENP8 block-2: 20; SENP8 confirm: 1; SENP6 conf: 74*; SENP7 conf: 90*; Casp3 select: 61*; Luc interf: 55*

Results for CC(=O)c1cccc(NC(=O)c2ccc3c(c2)OCO3)c1 ?
SENP7 inh: 17; SENP6 inh: 12; SENP8 block-1: -15; HSP90 refold inh: 0; SENP8 block-2: 17

What do the screens show for `O=C1CC(N2CCN(Cc3ccc4c(c3)OCO4)CC2)C(=O)N1c1ccccc1` (stereo not drawn)?
SENP7 inh: 62*; SENP6 inh: -2; SENP8 block-1: 5; HSP90 refold inh: 0; SENP8 block-2: 18; SENP8 confirm: 6; SENP6 conf: 8; SENP7 conf: -8; Casp3 select: -3; Luc interf: 0

How did C[C@@H]1CCCCO[C@H](CN(C)C(=O)C2CCCCC2)[C@H](C)CN([C@@H](C)CO)C(=O)c2cc(NC(=O)CCCN(C)C)ccc2O1 do in these assays?
LGR2 inh: 11

What do the screens show for `Cc1cccnc1Nc1nc(-c2ccc(O)c(O)c2)cs1`?
LGR2 inh: -77; SENP7 inh: 66*; SENP6 inh: 92*; SENP8 block-1: 92*; HSP90 refold inh: 7; SENP8 block-2: 11; SENP8 confirm: 89*; SENP6 conf: 89*; SENP7 conf: 96*; Casp3 select: 45; Luc interf: 86*

What do the screens show for `C[C@@H]1CCCCO[C@H](CN(C)S(C)(=O)=O)[C@@H](C)CN([C@H](C)CO)C(=O)c2cc(NC(=O)CCC(F)(F)F)ccc2O1`?
LGR2 inh: -8

What do the screens show for `C[C@H]1CCCCO[C@H](CN(C)Cc2ccncc2)[C@@H](C)CN([C@@H](C)CO)C(=O)c2cc(NS(=O)(=O)c3cn(C)cn3)ccc2O1`?
LGR2 inh: -23

Results for Clc1ccc(/C=N/NC2=Nc3cccc4cccc2c34)cc1 ?
LGR2 inh: -73; SENP7 inh: 2; SENP6 inh: -22; SENP8 block-1: -18; HSP90 refold inh: 0; SENP8 block-2: 25

What do the screens show for `O=C(Nc1ccc(Cl)c(Cl)c1)Nc1ccccc1O`?
LGR2 inh: -44; SENP7 inh: 97*; SENP6 inh: -3; SENP8 block-1: 98*; HSP90 refold inh: -1; SENP8 block-2: 5; SENP8 confirm: 98*; SENP6 conf: 100*; SENP7 conf: 104*; Casp3 select: 90*; Luc interf: 98*

What do the screens show for `CCCC(O)C#Cc1cnc2c(c1)C(=O)N([C@H](C)CO)C[C@H](C)[C@H](CN(C)S(=O)(=O)c1ccc(OC)cc1)O2` (stereo partly drawn)?
LGR2 inh: -6

How did O=C(ONc1ccc(N=NC(=O)c2ccccc2O)cc1)c1ccccc1 do in these assays?
SENP7 inh: 56*; SENP6 inh: 91*; SENP8 block-1: 85*; HSP90 refold inh: -3; SENP8 block-2: 32; SENP8 confirm: 26; SENP6 conf: 27; SENP7 conf: 24; Casp3 select: 85*; Luc interf: 7

What do the screens show for `Nn1c(SCc2ccccc2)nc2c(cnn2-c2ccccc2)c1=O`?
LGR2 inh: -61; SENP7 inh: 43; SENP6 inh: 62*; SENP8 block-1: 22; HSP90 refold inh: 0; SENP8 block-2: 9; SENP8 confirm: 23; SENP6 conf: 14; SENP7 conf: 64*; Casp3 select: 32; Luc interf: 17

How did NNc1nc2sc3c(c2c(=O)n1Cc1ccccc1)CCC3 do in these assays?
LGR2 inh: -11; SENP7 inh: 3; SENP6 inh: 13; SENP8 block-1: -1; HSP90 refold inh: 4; SENP8 block-2: 6

How did Cc1ccc(C(=O)Nc2ccc(Cl)cn2)cc1 do in these assays?
LGR2 inh: -42; SENP7 inh: 59*; SENP6 inh: 75*; SENP8 block-1: 59*; HSP90 refold inh: 7; SENP8 block-2: 16; SENP8 confirm: 48; SENP6 conf: 64*; SENP7 conf: 90*; Casp3 select: 78*; Luc interf: 36

What do the screens show for `C[C@@H]1CN([C@@H](C)CO)C(=O)c2cc(NC(=O)NC3CCCCC3)ccc2O[C@@H](C)CCCCO[C@@H]1CN(C)C(=O)Nc1ccccc1`?
LGR2 inh: 14

What do the screens show for `COc1cccc(C(=O)Nc2ccc3c(c2)OCO3)c1OC`?
LGR2 inh: -62; SENP7 inh: 37; SENP6 inh: 55*; SENP8 block-1: 33; HSP90 refold inh: 2; SENP8 block-2: 16; SENP8 confirm: 27; SENP6 conf: 25; SENP7 conf: 73*; Casp3 select: 73*; Luc interf: 54*

How did COc1ccc2c(c1)C1OCCC1C(c1ccco1)N2 (stereo not drawn) do in these assays?
SENP7 inh: 42; SENP6 inh: -3; SENP8 block-1: 56*; SENP8 block-2: -460; SENP8 confirm: 64*; SENP6 conf: 64*; SENP7 conf: 91*; Casp3 select: 88*; Luc interf: 75*

Results for C[C@@H]1CN([C@H](C)CO)C(=O)c2cc(-c3ccccc3)cnc2O[C@@H]1CN(C)Cc1ccccn1 ?
LGR2 inh: -6

What do the screens show for `O=C(Nc1ccc(N2CCCCCC2)cc1)c1ccc[nH]1`?
LGR2 inh: -124; SENP7 inh: 33; SENP6 inh: 66*; SENP8 block-1: 56*; SENP8 block-2: -5; SENP8 confirm: 11; SENP6 conf: 9; SENP7 conf: -2; Casp3 select: -1; Luc interf: 35

What do the screens show for `CN(C)c1ccc(/C=N/NC(=O)C(=O)N2CCCCCC2)cc1`?
LGR2 inh: 0; SENP7 inh: 8; SENP6 inh: -12; SENP8 block-1: 86*; HSP90 refold inh: 3; SENP8 block-2: -67; SENP8 confirm: 4; SENP6 conf: 9; SENP7 conf: 14; Casp3 select: 3; Luc interf: 5
